Drawing on PubChem BioAssay (NCATS), this text covers max response, outcome and Potency for five molecules.

Several values for one entry are separate records, joined by “and”; a condition that tells them apart may be missing. Equal entries are not always repeated. Records with an inconclusive call do not appear. More than one record can exist for a structure, and the calls need not agree. Activity calls are given as the source filed them. Calls come from the whole dose curve; as a rule, active = well fitted curve in the direction sought with a large enough effect; inconclusive = small, poorly fitted or top-dose-only effect, or another doubt; inactive = no such curve, though single readings can be large; an effect the other way counts as inactive or inconclusive.

One assay deals with CRL-7250. Put plainly: Cytotoxic Profiling of Annotated Libraries Using Quantitative High-Throughput Screening (AID 1296008). For max response: % is set by controls: 0 for no effect and ±100 for the full control effect. Note: nearly all actives have a fitted effect of over 60% in size. Note: potency is the fitted concentration of half-maximal effect. To be noted: Five cell lines viability, CellTiter-Glo ATP luminescence, 48-72 h; max response: stronger effect = lower value. Summed up: (§1)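 Cytotoxicity was measured as CellTiter-Glo ATP luminescence, read after 10 min at room temperature. Compound treatment of the cells lasted 48 or 72 hr at 37 degrees Celsius in a qHTS format.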

In the next assay the test system is HEK293. Described as above. The settings on record: Five cell lines viability, CellTiter-Glo ATP luminescence, 48-72 h; max response: stronger effect = lower value. Summed up:
as §1

The test system of assay [1] is HaCat. The description is as above. To be noted: Five cell lines viability, CellTiter-Glo ATP luminescence, 48-72 h; max response: stronger effect = lower value. Summed up:
as §1
(ATP-based viability assays read luminescence as a measure of living cells.)

The test system of the next assay is KB-3-1. The assay is described as above. To be noted: Five cell lines viability, CellTiter-Glo ATP luminescence, 48-72 h; max response: stronger effect = lower value. Summed up: as §1
In assay [2] the test system is NIH3T3. Described as above. To be noted: Five cell lines viability, CellTiter-Glo ATP luminescence, 48-72 h; max response: stronger effect = lower value. In outline:
as §1

Assay [3] deals with HACAT. Put plainly: qHTS assay to identify novel small-molecules to repurpose for Merkel cell carcinoma treatment (AID 1296009). Note: nearly all actives have a fitted effect of over 60% in size. Note: potency is the fitted concentration of half-maximal effect. To be noted: MCC and control cell lines, CellTiter-Glo viability, 72 h; at 44.8 µM (top of the series) unless noted. In outline: (§2)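 After compound transfer in DMSO, plates were kept 72 hr at 37 degree celsius. Luminescent ATP signal from CellTiter-Glo served as viability measure, normalized against DMSO and no-cell controls.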

In the next assay the test system is MCC-13. The assay is described as above. To be noted: MCC and control cell lines, CellTiter-Glo viability, 72 h; series mostly up to 46 µM. Summed up: as §2
The test system of a further assay is MCC-26. Described as above. The settings on record: MCC and control cell lines, CellTiter-Glo viability, 72 h; series mostly up to 46 µM. Summed up:
as §2

The next assay has as its system MKL-1. The description is as above. The settings on record: MCC and control cell lines, CellTiter-Glo viability, 72 h; series mostly up to 46 µM. In outline:
as §2

Another assay concerns MKL-2. The description is as above. The settings on record: MCC and control cell lines, CellTiter-Glo viability, 72 h; series mostly up to 46 µM. Summed up: as §2
Assay [4] has as its system NIH3T3. Described as above. The settings on record: MCC and control cell lines, CellTiter-Glo viability, 72 h; at 44.8 µM (top of the series) unless noted. In outline:
as §2

A further assay deals with UISO. The description is as above. To be noted: MCC and control cell lines, CellTiter-Glo viability, 72 h; series mostly up to 46 µM. Summed up: as §2
Another assay concerns WaGa. The description is as above. To be noted: MCC and control cell lines, CellTiter-Glo viability, 72 h; series mostly up to 46 µM. In outline:
as §2

Another assay has as its system C33A. Put plainly: Primary qHTS to identify gynecologic anti-cancer compounds using libraries of approved drugs and bioactive compounds (AID 1345084). Note: % is set by controls: 0 for no effect and ±100 for the full control effect; nearly all actives have a fitted effect of over 55% in size. To be noted: Gynecologic cancer cell panel viability, ATPlite luminescence, 48 h; series mostly up to 57.5 µM. Summed up:
(§3)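 ATP-based viability (ATPlite), 1,000 cells/well, 16 h pre-incubation, 48 h compound at 37 C, 5% CO2, 15 min RT before read.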

Another assay relates to CAOV3. Described as above. The settings on record: Gynecologic cancer cell panel viability, ATPlite luminescence, 48 h; series mostly up to 57.5 µM. Summed up: as §3
In a further assay the test system is CASKI. The assay is described as above. To be noted: Gynecologic cancer cell panel viability, ATPlite luminescence, 48 h; series mostly up to 57.5 µM. Summed up: as §3
In another assay the test system is Es-2. The assay is described as above. The settings on record: Gynecologic cancer cell panel viability, ATPlite luminescence, 48 h; series mostly up to 57.5 µM. Summed up: as §3
The next assay deals with HeLa. Described as above. To be noted: Gynecologic cancer cell panel viability, ATPlite luminescence, 48 h; series mostly up to 57.5 µM. Summed up: as §3
Another assay deals with W2. Put plainly: qHTS profiling for inhibitors of Plasmodium falciparum proliferation (AID 504749). Note: nearly all actives have a fitted effect of over 60% in size. Note: potency is the fitted concentration of half-maximal effect. To be noted: P. falciparum in erythrocytes, SYBR Green DNA, 72 h; series mostly up to 28.7 µM. In outline: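 Three-day growth assay of blood-stage parasites in erythrocytes (0.3% parasitemia, 2.5% hematocrit) at 37 C, 5% CO2, quantified by SYBR Green DNA staining after overnight detergent lysis.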
A general note: Quantitative high-throughput screening tests each substance at several concentrations.

Another assay relates to HEK293T. Put plainly: qHTS assay to identify novel small-molecules to repurpose for Merkel cell carcinoma treatment (AID 1296009). Note: nearly all actives have a fitted effect of over 60% in size. Note: potency is the fitted concentration of half-maximal effect. To be noted: MCC and control cell lines, CellTiter-Glo viability, 72 h; at 44.8 µM (top of the series) unless noted. In outline:
as §2

With `Cc1nnc(C(=O)NC(C)(C)c2nc(C(=O)NCc3ccc(F)cc3)c(O)c(=O)n2C)o1`, the max response in the assay with CRL-7250 was 1.7% (inactive) and -8.84% (inactive); in the assay on HEK293, -1.41% (inactive) and 1.54% (inactive) and -3.51% (inactive); with HaCat [1], -1.85% (inactive) and 3.43% (inactive); with KB-3-1, -0.518% (inactive) and 8.61% (inactive); in the assay on NIH3T3 [2], -3.12% (inactive) and 2.12% (inactive). In addition, the outcome with CRL-7250, in the assay on HaCat [1], in the assay with NIH3T3 [2], in the assay with HACAT [3] and in the assay with NIH3T3 [4] was inactive. The Potency entry in the assay with MCC-13, in the assay on MCC-26, in the assay with MKL-1, with MKL-2, with UISO and with WaGa was “inactive” each time. In addition, the Potency entry in the assay with C33A, in the assay on CAOV3, in the assay with CASKI, in the assay with Es-2 and in the assay with HeLa was “inactive” in each case.

Consider `CNCC[C@H](Oc1cccc2ccccc12)c1cccs1`, for which the Potency with W2 is 1.9 µM (active); in the assay on HEK293, 21.1 µM (active); in the assay with MKL-2, 16.8 µM (active) and 18.7 µM (active); with UISO, 16.6 µM (active). Further, the max response was -21.6% (inactive) in the assay on CRL-7250; -19.6% (inactive) and -13.2% (inactive) in the assay with KB-3-1. Further, the call with CRL-7250, in the assay on HaCat [1] and in the assay with HACAT [3] was inactive. In addition, the Potency entry in the assay on MCC-13, in the assay with MCC-26, in the assay on WaGa and in the assay on HeLa was “inactive” in each case.

Regarding `O=C(O)c1cc(=O)[nH]c(=O)[nH]1`, the Potency entry in the assay with W2, with MCC-13, in the assay on MKL-1, in the assay with MKL-2, in the assay on UISO and in the assay on WaGa was “inactive” each time. For the same molecule, the Potency result with C33A, with CAOV3, in the assay on CASKI and in the assay on Es-2 was “inactive” throughout. Further, the max response in the assay on CRL-7250 was 0.562% (inactive); in the assay on HEK293 it was -5.89% (inactive) and -6.58% (inactive); in the assay on HaCat [1], -18% (inactive); in the assay on KB-3-1, -14.3% (inactive) and 1.15% (inactive); in the assay on NIH3T3 [2] it was 3.37% (inactive). The outcome with CRL-7250, in the assay on HaCat [1] and in the assay with HACAT [3] was inactive.

Regarding `CC1=CC(=O)c2ccccc2C1=O`, the Potency in the assay with W2 was 6.01 µM (active). Further, the max response with CRL-7250 is 3.35% (inactive); in the assay on HEK293, 2.41% (inactive); in the assay on KB-3-1, 1.53% (inactive); in the assay on NIH3T3 [2], -2.61% (inactive). For the same molecule, the call in the assay with CRL-7250, in the assay on HEK293, in the assay with HaCat [1], in the assay on KB-3-1, with NIH3T3 [2] and in the assay with HACAT [3] was inactive. The molecule was classed as inactive with HEK293T and in the assay with NIH3T3 [4]. Moreover, the Potency entry in the assay with MCC-13, in the assay on MCC-26, in the assay on MKL-1, in the assay with MKL-2, with UISO and in the assay on WaGa was “inactive” each time. The Potency result with C33A, in the assay on CAOV3, with CASKI and in the assay with Es-2 was “inactive” each time.

For `CCOC(=O)[C@H](CCc1ccccc1)N[C@H]1CS[C@H](c2cccs2)CN(CC(=O)O)C1=O`, the max response with CRL-7250 is -9.28% (inactive); in the assay on HEK293, 4.3% (inactive); in the assay with HaCat [1], 4.5% (inactive); with KB-3-1, 4.95% (inactive); in the assay with NIH3T3 [2], 3.22% (inactive) and 0.311% (inactive). Besides, the molecule was called inactive with CRL-7250, with HEK293, with HaCat [1], in the assay on HACAT [3] and in the assay with HEK293T. The Potency result in the assay on MCC-13, with UISO, in the assay with C33A, with CAOV3, in the assay on CASKI and with Es-2 was “inactive” in each case. For the same molecule, the Potency entry was “inactive and 5.26 µM (active)” in the assay with MKL-1; “inactive and 1.05 µM (active)” with MKL-2; “inactive and 469 nM (active)” with WaGa.
